From PubChem BioAssay (NCI)
Compounds without any hit were thinned out: in the full panel of roughly 83,000, 20% have a hit.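 48-hour exposure, single concentration, 96-well plates; percent growth endpoint where 0 means no net growth. Active: below 10.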 Active and inactive are the calls of the source.

test system: NCI-H322M lung; test: NCI-60 one-dose screen, 48 h (100 = growth as untreated, 0 = no growth, -100 = all killed); conditions: 10 µM unless noted

Compound | growth
O=c1c2ccccc2n2cnc3ccc(Cl)c1c32 | 90.2% (inactive)
CCN(CC)CC(O)COc1c(Br)c(Br)c(Br)c2c1OC(C)(C)C2 (configuration not stated) | 60.7% (inactive)
N#Cc1c(-c2ccccc2)cc(-c2ccccc2)n(CCCC(=O)Nc2ccccc2N)c1=O | 102% (inactive)
CC1OC(n2c3ccccc3c3c4c(c5c6ccccc6[nH]c5c32)C(=O)N(CCN2CCCC2)C4=O)CC(O)C1O (configuration not stated) | 58.2% (inactive)
CCOC(=O)NC(C)C | 107% (inactive)
COc1ccc2[nH]c(C(=O)N3CCN(C(=O)OCc4ccc5c(Cl)cc(Cl)c(O)c5n4)CC3)cc2c1 | 29.1% (inactive)
O=C(/C=C/c1ccccc1)Nc1ncc(Cc2ccccc2Cl)s1 | 33.8% (inactive)
COC12C=C/C(=C(/C(=O)OCc3ccncc3)C(=O)CCCCCCCCC3(OC)C=C/C(=C(/C(=O)OCc4ccncc4)C(=O)CCCCCCCC1)O3)O2 | -63.2% (active)
CC(C)=CC(=O)OCC(=O)O[C@@H]1C[C@]2(C(C)C)O[C@@]1(C)[C@@H]1CC[C@@H](C)[C@H]1[C@@H]2OC(=O)/C=C/c1ccccc1 | 90.7% (inactive)
COc1ccc(Cc2cnc(NC(=O)c3cc(C)oc3C)s2)cc1 | 51.9% (inactive)
NC(Cc1ccc(O)c([N+](=O)[O-])c1)C(=O)O (configuration not stated) | 107% (inactive)
CC(C)COc1nc2c(c(=O)n(C)c(=O)n2C)n1C | 105% (inactive)
CCc1ccccc1-n1c(-c2ccc(OC)cc2)cc(-c2ccc(OC)cc2)c(C#N)c1=O | 82.2% (inactive)
CCCCCOC(=O)c1c(C)[nH]c(/C=C2\N=C(c3ccc[nH]3)C=C2OC)c1C | -17.8% (active)
CCCCCC(/C=N\NC(=S)N/N=C/C(=C/c1ccccc1)CCCCC)=C\c1ccccc1 | 61.3% (inactive)
O=C(c1nn(-c2ccccc2)c2c1CC(NCc1ccc(F)cc1)CC2)N1CCCCC1 (configuration not stated) | 98.2% (inactive)
CCOC(=O)c1cc2c(n1Cc1cc(OC)c(OC)c(OC)c1)-c1nc(N)sc1CCC2 | 81.7% (inactive)
COC(=O)CC[C@H](C)[C@H]1CC[C@H]2[C@@H]3CC[C@@H]4CC5(CC[C@]4(C)[C@H]3CC(=O)[C@]12C)Nc1ccccc1NC5=NC(C)(C)C (some centres not stated) | 95.6% (inactive)
CCN(CC)CCCCCNc1cc(OC(=O)c2ccc(Cl)cc2)cc2cccnc12 | 106% (inactive)

Compound | growth
CC1CCc2c(C(=O)Nc3ncc(Cc4cccc([N+](=O)[O-])c4)s3)csc2C1 (configuration not stated) | 33.1% (inactive)
COCCNC(=O)Nc1ccc2nc(-c3cccs3)c(-c3cccs3)nc2c1 | 98.6% (inactive)
OCCn1cc(-c2nc(-c3c[nH]c4ncccc34)cs2)c2cc(F)ccc21 | 66.3% (inactive)
N#Cc1ccc(O)c(C2=NCC(c3ccccc3)O2)c1 (configuration not stated) | 55.9% (inactive)
C#CCOC(=O)/C=C/c1cn(-c2ccccc2)nc1-c1ccc(OC)cc1 | 99.4% (inactive)
CCCC/C(CC)=N\NS(=O)(=O)c1ccc([N+](=O)[O-])cc1 | 109% (inactive)
Nc1n[nH]c2cccc(C#Cc3cccc(NC(=O)c4cc(F)cc(C(F)(F)F)c4)c3)c12 | 93.9% (inactive)
O=C1/C(=C/c2ccccc2O)CC/C1=C\c1ccccc1O | 96.4% (inactive)
Cn1cc(-c2csc(-c3cn(C(=O)OC(C)(C)C)c4ccc(Br)cc34)n2)c2ccnc(Cl)c21 | 85.3% (inactive)
O=C(Nc1cccc(-c2ccc(N3CCOCC3)nn2)c1)Nc1cccc(C(F)(F)F)c1 | 89.6% (inactive)
COc1cc(-c2nccc3[nH]c(-c4ccc5cc[nH]c5c4)nc23)cc(OC)c1OC | 45% (inactive)
C=CC[Se]C(=O)Cc1c(C)n(C(=O)c2ccc(Cl)cc2)c2ccc(OC)cc12 | -29.5% (active)
Cc1cc(C(=O)O)c(C)n1-c1cccc(C(=O)O)c1 | 94% (inactive)
COCCOc1cc2ncnc(N3CCN(c4cc(S(C)(=O)=O)c(C)cc4Cl)CC3)c2cc1OCCOC | 105% (inactive)
O=C(N(c1ccccc1)c1ccccc1)n1cc(I)c2nc(Cl)nc(Cl)c21 | 92.6% (inactive)
C=CCn1c(SCC(=O)Nc2ccc(C(=O)/C=C/c3ccc(Cl)cc3)cc2)nnc1-c1ccc(Br)cc1 | 91.8% (inactive)
C=CCN=c1sc2c(n1NC(=O)c1cc3ccc1CCc1ccc(cc1)CC3)C(=O)c1ccccc1C2=O | 67.8% (inactive)
Nc1c(C(=O)Nc2ccccc2F)sc2nc3c(cc12)CCCC3 | 63.1% (inactive)
